The results in this text go back to PubChem BioAssay (NCI).

SMILES strings stand for the structures. The panel holds about 83,000 compounds, 20% with a hit somewhere; the sample as a whole holds those more often.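 Each cell line was grown in a 96-well plate and treated with one concentration of compound for 48 hours. Values below 10 were considered active.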 Unmarked numbers belong to inactive results. The source made the active and inactive calls.

Common to all, as to experiment: NCI-60 one-dose screen, 48 h (100 = growth as untreated, 0 = no growth, -100 = all killed)
For test [1], the system named is HCT-15 colon. The conditions noted are these: 10 µM unless noted.
Test [2] relates to HT29 colon. Particulars: 10 µM unless noted.
In test [3] the test system is SNB-75 CNS. Particulars: 10 µM unless noted.
The test system of test [4] is SNB-19 CNS. The conditions noted are these: 10 µM unless noted.
The subject of test [5] is PC-3 prostate. The conditions noted are these: 10 µM unless noted.
In test [6] the test system is SK-MEL-5 melanoma. The conditions noted are these: 10 µM unless noted.
Test [7] relates to UACC-62 melanoma. The conditions noted are these: 10 µM unless noted.
Test [8] deals with LOX IMVI melanoma. The conditions noted are these: 10 µM unless noted.
The test system of test [9] is SK-MEL-28 melanoma. Particulars: 10 µM unless noted.
The subject of test [10] is EKVX NSCLC. The conditions noted are these: 10 µM.
In test [11] the test system is SN12C renal. Particulars: 10 µM unless noted.
The test system of test [12] is UO-31 renal. Particulars: 10 µM unless noted.
Test [13] deals with TK-10 renal. The conditions noted are these: 10 µM unless noted.
Test [14] has as its system ACHN renal. Particulars: 10 µM unless noted.
In test [15] the test system is CAKI-1 renal. The conditions noted are these: 10 µM unless noted.
The subject of test [16] is A498 renal. Particulars: 10 µM unless noted.
Test [17] has as its system CCRF-CEM leukemia. The conditions noted are these: 10 µM.
The test system of test [18] is MOLT-4 leukemia. Particulars: 10 µM unless noted.
For test [19], the system named is SK-MEL-2 melanoma. Particulars: 10 µM unless noted.
Test [20] deals with U251 CNS. Particulars: 10 µM unless noted.

As to `Nc1nc2c(c3cnccc13)C(c1cccc(Br)c1)Cc1cnccc1-2` (stereo not drawn), the growth in test [1] is 7.06% (active); in test [2] it was 4.32% (active); in [3] it was 18.9%; in [4], 24%; in [5], 11.6%; in test [6], -30.4% (active). Besides, the growth in test [7] was 21.8%; in test [8], 8.43% (active); in [9], 49.4%; in test [10] it was 27.6%; in test [11], 27.5%; in test [12], 21.4%. Further, the growth in [13] is 28.5%; in [14] it was 16.7%; in [15], 25.6%; in [16], -10.6% (active); in test [17], 6.84% (active); in [18], 11.6%.

For the molecule `Nc1nc2c(c3cnccc13)C(c1ccc(Cl)c(Cl)c1)Cc1cnccc1-2` (stereo not drawn), the growth in test [1] was -19.5% (active); in [2], 8.17% (active); in [3] it was -26.9% (active); in [4], 13.7%; in test [5] it was 5.13% (active); in test [6] it was -92.2% (active). Further, the growth in test [7] was -37.3% (active); in test [8] it was -42.7% (active); in test [9] it was -41.3% (active); in test [19], -36.3% (active); in [10], 5.75% (active); in [11] it was 2.42% (active). Further, the growth in test [12] is -39.9% (active); in test [13], -40% (active); in test [14], -67.1% (active); in [15] it was 4.1% (active); in [16], -45.6% (active); in [17], 3.33% (active). For the same molecule, in [18], the growth was 2.48% (active).

`CCCCCSc1ccc2nc(NC(=O)OCC)sc2c1`: the growth is 25.2% in [1]; 13.2% in [2]; 0.686% (active) in test [3]; 37.4% in test [4]; 21.3% in test [5]; 5.59% (active) in [6]. Moreover, the growth was 29.2% in [7]; 38.4% in [8]; 61.9% in test [9]; 45.5% in [19]; 30.3% in test [10]; 52.5% in test [11]. The growth is 38.3% in test [12]; 49.7% in test [13]; 39.7% in test [14]; 27.6% in test [15]; -0.27% (active) in [16]; 12.4% in [17]. Also, the growth in test [18] is 26.5%.

Regarding `COc1nc(OC)nc(-c2cc(-c3cc(OC)c(OC)c(OC)c3)no2)n1`, the growth in test [1] is 103%; in test [2] it was 100%; in [3] it was 97.2%; in test [4], 96.9%; in test [5] it was 86.3%; in test [6], 88.2%. Further, the growth in [7] is 97.6%; in test [8], 104%; in [9], 115%; in test [19] it was 108%; in [10], 103%; in test [11], 94.6%. The growth in test [12] is 71.3%; in [13], 101%; in [14], 108%; in test [15], 96.1%; in test [16], 82.5%; in test [17], 91.3%. The growth in test [18] is 92.6%.

Regarding `Nc1ncn([C@@H]2O[C@H](CO)[C@@H](O)C2(F)F)c(=O)n1`, the growth in test [1] was 52.2%; in test [2], 70.1%; in [3], 65%; in test [4], 58.9%; in [5], 63.6%; in test [6], 70.8%. Moreover, the growth in test [7] was 47.3%; in [8] it was 34.5%; in [9] it was 78.5%; in test [19] it was 104%; in test [10] it was 86.1%; in test [12], 39%. Also, the growth is 91.1% in [13]; 7.28% (active) in test [14]; 27.9% in test [15]; 38% in test [16]; 23.7% in test [17]; 35.6% in [18].

As to `CCOC(=O)c1cc(C(=O)c2ccc(Br)cc2)n2cc(C)cc(C)c12`, the growth was 95.5% in [1]; 82.3% in test [2]; 82.8% in test [3]; 87% in test [4]; 84.1% in test [5]; 96.2% in test [6]. Also, the growth is 89.3% in test [7]; 92.3% in test [8]; 98.5% in [9]; 91.3% in test [19]; 99.5% in test [10]; 86.8% in test [12]. Besides, the growth in [13] is 114%; in test [14], 104%; in test [15], 82.1%; in test [16] it was 78.4%; in test [17], 83.9%; in [18], 98.9%.

For the molecule `COc1nc(OC)nc(-c2cc(C(=O)c3ccc(Br)cc3)n3cc(C)cc(C)c23)n1`, the growth in [1] was 90.7%; in test [2], 74.9%; in [3], -32.2% (active); in test [4], 28.9%; in test [5], 72.5%; in test [6], 87.8%. Moreover, the growth was 92.1% in test [7]; 3.88% (active) in test [8]; 84.7% in [9]; 68.1% in test [19]; 68.1% in test [10]; 48% in test [11]. Moreover, the growth in test [12] is 71%; in [13], 82.1%; in test [14], 18.5%; in test [15], 64.8%; in [16], 71.3%; in test [17], 83.8%. In addition, the growth in test [18] was 96.6%.

Turning to `O=C(NC(=S)NNC(=S)NNc1ccccc1)c1ccccc1`, the growth is 54% in [1]; 81.2% in [2]; 4.67% (active) in test [3]; 48% in test [20]; 32.6% in [5]; 25.4% in [6]. Moreover, the growth is 25.2% in test [7]; 48.3% in test [8]; 59.3% in [9]; 24.2% in [19]; 25.7% in [11]; 54% in [12]. Further, the growth was 70.7% in [14], 55.9% in test [15], 78.9% in [16] and 39.3% in test [18].

As to `COc1ccc2cn3c4ccc(O)cc4[nH]c(=O)c3c2c1`, the growth in [1] is 17.8%; in [2] it was -89.2% (active); in test [4], 19.7%; in test [20], 5% (active); in test [6], 10.9%; in test [7], 34.9%. Also, the growth in [8] is 24.4%; in test [9] it was 24.8%; in test [10] it was 39%; in [11], 51.7%; in test [12] it was 23.6%; in test [13], -2.48% (active). The growth was 28.3% in [14]; 16.9% in test [15]; 24.5% in test [16]; 29.2% in test [17]; 15.2% in test [18].
